High-throughput results: PubChem, National Center for Advancing Translational Sciences (NCATS)
ELG1 repair inh: blocks ELG1-dependent DNA repair in HEK293T cells. AID 504467. Potency, µM (top dose mostly 46.1 µM), inactives show at the top dose activity change, negative = inhibition, hits mostly inhibitors. HEK293T ELG1-luciferase reporter, luminescence, 16 h; DNA damage induced by 5-fluorouridine. 2.3% of 330,000 active; further: on the % scale 0 is the no-effect control and ±100 the full control effect; nearly all actives have a fitted effect of over 55% in size
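5-Fluorouridine DNA damage + compound/DMSO, 2,000 cells/well, 16 h, 37 °C/5% CO2. ONE-Glo, 30 min RT, luminescence. Readout = decrease in reporter signal.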
Nrf2 ARE act: activates Nrf2 signaling | AID 624171 | Potency, µM (titrated, usually from 46.1 µM), for inactives: at the top dose activation, hits mostly activators | AREc32 ARE-luciferase reporter (MCF7-derived line), luminescence, 24 h | 0.31% of 410,000 active; further: % of control where 0% means no effect; nearly all actives have a fitted effect of over 65% in size
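Nrf2 activation is followed as ARE-luciferase induction in the AREc32 line after one day of compound treatment; luminescence is read with Steady-Glo.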
Nrf2 inh: blocks Nrf2 signaling; A549 ARE-Fluc reporter, luciferase luminescence, 18-24 h; Potency, µM (doses to about 46 µM), without a hit: at the top dose activity change, negative = inhibition, usual class: inhibitors; 2.1% of 360,000 active; AID 504444; further: on the % scale 0 is the no-effect control and ±100 the full control effect; nearly all actives have a fitted effect of over 60% in size
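A549 ARE_Fluc cells, 5000/well, 5% FBS OPTI-MEM; compounds in dose-response, 18-24 h at 37 °C/5% CO2; CellTiter-Fluor viability read (Ex 405/Em 525), then BugLite luciferase luminescence = Nrf2 activity.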
A549 viability: A549 cytotoxicity, counter-screen for Nrf2 inhibitors; A549 ARE-Fluc cells, CellTiter-Fluor viability, 18-24 h; Potency, µM (doses to about 46 µM), without a hit: top-dose activity change, negative = cytotoxicity, hits mostly inhibitors; 0.16% of 390,000 active; AID 504648; further: on the % scale 0 is the no-effect control and ±100 the full control effect
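A549 ARE_Fluc cells in 5% FBS OPTI-MEM were exposed to compounds in concentration-response for 18-24 h at 37 deg C. Viability was read by CellTiter-Fluor fluorescence (Ex 405/Em 525) after 30 min, before the luciferase read.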
The depositor's hits bear a star; ? = inconclusive; . = no result shown; [ ] = another dose, or the depositor's remark. Hits are enriched below; roughly 3.7% of the tested compounds scored in any of these assays. The call rests on the fitted dose curve; in most records, active means well fitted curve in the direction sought with a large enough effect; inconclusive means small, poorly fitted or top-dose-only effect, or another doubt; inactive means no such curve, though single readings can be large; an effect the other way counts as inactive or inconclusive. Potency means the concentration at half of the fitted maximal effect.

SMILES	ELG1 repair inh	Nrf2 ARE act	Nrf2 inh	A549 viability
CCN(CCNC(=O)CN(C)S(=O)(=O)c1cccc2nsnc12)c1ccccc1	23.1µM*	0.2%	-18.1%	-13.0%
CCn1cc(C(=O)O)c(=O)c2cnc(N3CCN(C(=S)Nc4ccccc4C(F)(F)F)CC3)nc21	14.6µM*	0.2%	-22.6%	2.9%
Cc1ccc(C(c2c(C)n(C)n(-c3ccccc3)c2=O)c2c(C)n(C)n(-c3ccccc3)c2=O)s1	23.1µM*	0.0%	1.8%	4.1%
COc1c(/C=N/NC(=O)[C@H]2C[C@@H]2c2ccccc2)c(CCN(C)C(C)=O)cc2c1OCO2	13µM*	2.4%	-13.4%	1.0%
C=C(C)Cn1c(SCC(=O)N/N=C/c2cccc(O)c2)nc2ccccc2c1=O	20.6µM*	5.2%	1.7%	-5.0%
Nc1c(N(Cc2ccco2)C(=O)c2ccccc2F)c(=O)[nH]c(=O)n1Cc1ccccc1	2.4%	0.1%	11.0%	-2.6%
CCc1ccc(NC(=O)C2CCN(S(=O)(=O)c3ccc4c(c3)CC(C)N4C(C)=O)CC2)cc1 (stereo not drawn)	7.3µM*	2.3%	16.4µM*	-1.3%
CC1CCN(CC(CS(=O)(=O)c2ccc([N+](=O)[O-])cc2)N2CCC(C)CC2)CC1 (stereo not drawn)	?	2.6%	23.1µM*	?
CS(=O)(=O)Oc1ccc2c(c1)O/C(=C\c1cccc([N+](=O)[O-])c1)C2=O	18.3µM*	3.1%	6.5%	0.1%
CCOC(=O)C(=O)N1CCC(Cc2ccccc2)CC1	-7.5%	2.0%	-1.7%	5.6%
CN(C)CCCNc1ncnc2scc(-c3ccccc3)c12	-2.5%	4.7%	-0.4%	6.2%
CC(=O)N1c2ccc(S(=O)(=O)NCCC(=O)NC3CCCC(C)C3C)cc2CC1C (stereo not drawn)	9.2µM*	0.1%	-18.0%	1.3%
O=C(N/N=C\c1ccc(CNS(=O)(=O)c2ccc(Cl)cc2)o1)C(=O)Nc1ccc(Oc2ccccc2)cc1	6.6%	-0.8%	16.4µM*	?
CN(NS(=O)(=O)c1ccc(Cl)cc1)c1nc(C(F)(F)F)nc2ccccc12	23.1µM*	-1.1%	-0.6%	-2.8%
Cc1cc(C(=O)COC(=O)c2ccccc2O)c(C)n1Cc1cccs1	?	-3.0%	6.51µM*	?
Cc1ccc(-n2c(C)nc3c(cnn3-c3ccccc3Cl)c2=O)cc1C	-4.2%	-0.7%	1.0%	-5.3%
CCn1c(-c2ccccc2Cl)nn(CC(=O)Nc2cc(Cl)ccc2Cl)c1=S	?	6.0%	16.4µM*	-11.0%
O=C(Nc1ccc2c(c1)CCCN2C(=O)c1cccs1)c1c(F)cccc1Cl	8.0%	4.4%	25.9µM*	-15.7%
O=C(Nc1ccccc1)c1cc2ccc3ccccc3c2s1	?	9.6%	?	0.0%
O=C(NC1CCCC1)c1ccc(CSc2nc3ccncc3n2Cc2ccc(F)cc2)cc1	?	3.6%	?	1.0%
Cc1c(C(=O)Nc2ccncc2)sc2nc(-c3ccccc3)cn12	13µM*	3.1%	10.3µM*	-3.6%
O=C1/C(=C\c2cc(Cl)c(O)c(Cl)c2)SC(=S)N1Cc1ccccc1	?	0.0%	18.4µM*	-23.7%
Cc1ccc(SCc2nc(-c3ccc(C(=O)NCCc4ccc(Cl)cc4)cc3)oc2C)cc1	.	-0.2%	?	-0.1%
COc1cccc(N2CCN(C(=O)c3ccc(CS(=O)Cc4ccc(C)cc4)o3)CC2)c1 (stereo not drawn)	14.6µM*	-0.1%	-20.2%	1.4%
COc1ccc(S(=O)(=O)Cc2ccc(C(=O)N3CCN(Cc4ccccc4)CC3)o2)cc1	-16.8%	-0.4%	-6.3%	-5.1%
SMILES	ELG1 repair inh	Nrf2 ARE act	Nrf2 inh	A549 viability
CCOC(=O)/C(=C\c1ccc(Cl)cc1)c1nc2sc(C)c(C)c2c(=O)[nH]1	?	?	18.4µM*	?
COc1ccccc1C(=O)Nc1ccccc1OCc1cc(=O)n2cc(C)sc2n1	.	0.2%	6.3%	1.6%
CCc1ccc(C(=O)Cn2ncc(Cl)c(Cl)c2=O)cc1	-12.1%	10µM*	-14.4%	3.3%
O=C(NCC1CCCN1S(=O)(=O)c1cccs1)c1ccc(F)cc1 (stereo not drawn)	0.5%	0.3%	-19.0%	2.1%
COc1ccc(-c2nc(-c3ccc(NC(=O)c4ccc(Br)o4)cc3)no2)cc1OC	?	4.1%	.	-13.7%
Cc1ccc(C(=O)C[n+]2ccc(Cc3ccccc3)cc2)cc1	7.3µM*	0.2%	21.1%	-3.7%
CCn1c2c(c(=N)c3ccccc31)CCC2	20.6µM*	0.0%	13µM*	-9.7%
COCCN1C(=O)c2cc(C(=O)Nc3ccc(OC)c(OC)c3)ccc2C1Nc1ccc(OC)c(OC)c1 (stereo not drawn)	-11.0%	1.9%	-7.0%	-1.6%
C=C(C)Cn1c(SCC(=O)N/N=C/c2ccccc2)nc2ccccc2c1=O	?	1.5%	-15.3%	11.8%
CCn1c(-c2ccccc2Cl)nn(CC(=O)NCCc2ccccc2)c1=S	-5.7%	-0.5%	10.8%	-7.9%
CCc1cc2c(cc3c(=O)n(CCCC(=O)NCc4cccc(Br)c4)ncn32)s1	.	-2.3%	-5.1%	0.3%
O=C(Nc1ccc([N+](=O)[O-])cc1Cl)c1cc(Cl)cc(Cl)c1O	.	.	?	-16.1%
Cc1ccc(S(=O)(=O)Nc2ccccc2C(=O)Nc2nc(-c3ccc(F)cc3)cs2)cc1	?	4.1%	?	?
Cn1c(SCC(=O)NC2CCS(=O)(=O)C2)nnc1-c1ccco1 (stereo not drawn)	?	-0.1%	2.9%	4.5%
O=C(Cc1cccs1)NC1CC(=O)N(c2ccc(F)cc2)C1 (stereo not drawn)	.	-0.3%	.	12.7%
CCn1c(CSc2nnc(-c3ccc4c(c3)OCO4)o2)nc2cc(S(=O)(=O)N(C)C)ccc21	14.6µM*	2.5%	-21.7%	-11.8%
COC(=O)c1cc(C(=O)OCC(=O)N(C)C2CCS(=O)(=O)C2)cc([N+](=O)[O-])c1 (stereo not drawn)	3.9%	-0.8%	5.4%	4.8%
Cc1cc(C(=O)NC2CCCc3c2cnn3-c2cccc(C)c2C)no1 (stereo not drawn)	?	-0.9%	?	-11.4%
COc1ccc(C(=O)C[n+]2ccc(N(C)C)cc2)cc1	0.0%	-0.5%	20.6µM*	-11.3%
COCc1nnc(NC(=O)C2CCN(C(=O)c3ccccc3)CC2)s1	.	.	-29.8%	-3.6%
COc1ccc(C2CCCN2C(=S)Nc2ccc(C)c(C)c2)cc1OC (stereo not drawn)	25.9µM*	-0.5%	-1.6%	0.8%
Cc1ccc(/C=C/C(=O)c2ccccc(=O)c2O)c(C)c1	-26.6%	28.1%	20.6µM*	?
CSc1ccc(C(=O)C2CCCN(C(=O)CCn3cncn3)C2)cc1 (stereo not drawn)	-13.3%	-1.0%	23.9%	-2.1%
Cc1cc(C)cc(NS(=O)(=O)c2ccc3c(c2)OCC(C(=O)N2CCCC2)O3)c1 (stereo not drawn)	.	-0.9%	-22.8%	-10.7%
CCOc1ccc(-c2nc(CSCC(=O)NCc3ccc(Cl)cc3)c(C)o2)cc1	.	-2.4%	.	6.7%
CC(=O)c1ccc(-n2nnnc2SCC(=O)Nc2cccc(NC(=O)c3ccco3)c2)cc1	?	7.0%	23.1µM*	-13.3%
O=C(C1COc2cc(S(=O)(=O)Nc3ccc(Cl)cc3)ccc2O1)N1CCCC1 (stereo not drawn)	.	-0.1%	25.9µM*	-4.9%
CCOc1ccccc1C1CC(=O)Oc2c1c(=O)n(C)c1ccccc21 (stereo not drawn)	.	4.7%	20.3%	-15.8%
